Test results published in PubChem BioAssay AID1159580 (chemical genetic matrix, 2015).
Hit rate of the full screen: of about 5,500 compounds, about 2,000 (36%) were called active. Inconclusive results (about 18%) are left out. No stated cut-off is given here; in the data, active means normalized growth mostly below about 0.91 (no sharp cut-off); inconclusive means no clear call, values can overlap the other calls; inactive means mostly above about 0.92. This is one part of the list.

Assay: chemical genetic growth profiling, strain panel (AID 1159580);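 further: tested at 20 µM; growth read once vehicle control cultures reached saturation at 30 °C; 1 = growth at the plate median or of vehicle wells; lower values mean less growth of the strain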
Conditions: growth OD

Measured: normalized growth

O=C(O[C@@H]1Cc2c(O)cc(O)cc2O[C@@H]1c1ccc(O)c(O)c1)c1cc(O)c(O)c(O)c1
active: S. cerevisiae deletion strains, locus YJR043C, strain POL32, active compounds read low 0.792 | S. cerevisiae deletion strains, locus YLR058C, strain SHM2, active compounds read low 0.883 | S. cerevisiae deletion strains, locus YLR342W, strain FKS1 (second series), active compounds read low 0.628 | S. cerevisiae deletion strains, locus YLR342W, strain FKS1, active compounds read low 0.831 | S. cerevisiae deletion strains, locus YML016C, strain PPZ1, active compounds read low 0.841 | S. cerevisiae deletion strains, locus YMR058W, strain fet3, active compounds read low 0.564 | S. cerevisiae deletion strains, locus YMR125W, strain sto1, active compounds read low 1.12 [resistant] | S. cerevisiae deletion strains, locus YNL209W, strain ssb2, active compounds read low 0.597 | S. cerevisiae deletion strains, locus YOL006C, strain TOP1, active compounds read low 0.507 | S. cerevisiae deletion strains, locus YOR106W, strain vam3, active compounds read low 0.622 | S. cerevisiae deletion strains, locus YPL051W, strain arl3, active compounds read low 0.776 | S. cerevisiae strains, strain wild type, active compounds read low 0.702
inactive: S. cerevisiae deletion strains, locus YJR066W, strain TOR1, active compounds read low 0.93 | S. cerevisiae deletion strains, locus YKL009W, strain mrt4, active compounds read low 1.02 | S. cerevisiae deletion strains, locus YKL068W, active compounds read low 1.01 | S. cerevisiae deletion strains, locus YKL085W, strain MDH1 (second series), active compounds read low 0.997 | S. cerevisiae deletion strains, locus YKL085W, strain MDH1, active compounds read low 0.997 | S. cerevisiae deletion strains, locus YKL160W, strain elf1, active compounds read low 0.97 | S. cerevisiae deletion strains, locus YKR001C, strain vps1, active compounds read low 1.04 | S. cerevisiae deletion strains, locus YKR026C, strain gcn3, active compounds read low 1.03 | S. cerevisiae deletion strains, locus YKR091W, strain srl3, active compounds read low 1.02 | S. cerevisiae deletion strains, locus YLL001W, strain dnm1, active compounds read low 0.982 | S. cerevisiae deletion strains, locus YLL026W, active compounds read low 1.03 | S. cerevisiae deletion strains, locus YLL041C, strain sdh2, active compounds read low 1.02 | S. cerevisiae deletion strains, locus YLR027C, strain aat2, active compounds read low 0.993 | S. cerevisiae deletion strains, locus YLR039C, strain RIC1, active compounds read low 0.715 | S. cerevisiae deletion strains, locus YLR102C, strain apc9, active compounds read low 1.01 | S. cerevisiae deletion strains, locus YLR113W, strain HOG1, active compounds read low 1.01 | S. cerevisiae deletion strains, locus YLR221C, strain rsa3, active compounds read low 1.01 | S. cerevisiae deletion strains, locus YLR258W, strain gsy2, active compounds read low 0.952 | S. cerevisiae deletion strains, locus YLR262C, strain YPT6 (second series), active compounds read low 0.909 | S. cerevisiae deletion strains, locus YLR268W, strain sec22, active compounds read low 0.94 | S. cerevisiae deletion strains, locus YLR320W, strain mms22, active compounds read low 1.02 | S. cerevisiae deletion strains, locus YLR357W, strain rsc2, active compounds read low 0.865 | S. cerevisiae deletion strains, locus YLR370C, strain arc18, active compounds read low 0.935 | S. cerevisiae deletion strains, locus YLR371W, strain rom2, active compounds read low 0.916 | S. cerevisiae deletion strains, locus YLR384C, strain iki3, active compounds read low 1.03 | S. cerevisiae deletion strains, locus YLR418C, strain cdc73, active compounds read low 0.963 | S. cerevisiae deletion strains, locus YML032C, strain rad52, active compounds read low 1.02 | S. cerevisiae deletion strains, locus YML120C, strain ndi1, active compounds read low 1 | S. cerevisiae deletion strains, locus YML124C, strain tub3, active compounds read low 1.03 | S. cerevisiae deletion strains, locus YMR078C, strain ctf18, active compounds read low 1.02 | S. cerevisiae deletion strains, locus YMR129W, active compounds read low 1.03 | S. cerevisiae deletion strains, locus YMR205C, strain PFK2, active compounds read low 1.03 | S. cerevisiae deletion strains, locus YMR223W, strain ubp8, active compounds read low 0.985 | S. cerevisiae deletion strains, locus YMR231W, strain pep5, active compounds read low 0.972 | S. cerevisiae deletion strains, locus YMR263W, strain SAP30, active compounds read low 0.997 | S. cerevisiae deletion strains, locus YMR307W, strain GAS1, active compounds read low 0.606 | S. cerevisiae deletion strains, locus YNL067W, strain RPL9B, active compounds read low 0.961 | S. cerevisiae deletion strains, locus YNL071W, strain lat1, active compounds read low 1.02 | S. cerevisiae deletion strains, locus YNL183C, strain NPR1, active compounds read low 0.938 | S. cerevisiae deletion strains, locus YNL233W, strain BNI4, active compounds read low 0.932 | S. cerevisiae deletion strains, locus YNL248C, strain rpa49, active compounds read low 0.973 | S. cerevisiae deletion strains, locus YNL250W, strain rad50, active compounds read low 1.04 | S. cerevisiae deletion strains, locus YNL271C, strain bni1, active compounds read low 1.02 | S. cerevisiae deletion strains, locus YNL298W, strain CLA4, active compounds read low 1.01 | S. cerevisiae deletion strains, locus YNL307C, strain MCK1, active compounds read low 1.01 | S. cerevisiae deletion strains, locus YNL322C, strain KRE1 (second series), active compounds read low 1.06 | S. cerevisiae deletion strains, locus YNR049C, strain mso1, active compounds read low 1.04 | S. cerevisiae deletion strains, locus YNR052C, strain pop2, active compounds read low 0.989 | S. cerevisiae deletion strains, locus YOL012C, strain htz1 0.447 | S. cerevisiae deletion strains, locus YOL147C, strain pex11, active compounds read low 1.02 | S. cerevisiae deletion strains, locus YOR001W, strain rrp6, active compounds read low 1.01 | S. cerevisiae deletion strains, locus YOR061W, strain CKA2, active compounds read low 0.925 | S. cerevisiae deletion strains, locus YOR069W, strain VPS5, active compounds read low 0.97 | S. cerevisiae deletion strains, locus YOR070C, strain gyp1, active compounds read low 0.97 | S. cerevisiae deletion strains, locus YOR080W, strain dia2, active compounds read low 0.983 | S. cerevisiae deletion strains, locus YOR083W, strain WHI5, active compounds read low 0.961 | S. cerevisiae deletion strains, locus YOR136W, strain idh2, active compounds read low 1.01 | S. cerevisiae deletion strains, locus YOR144C, strain elg1, active compounds read low 1.02 | S. cerevisiae deletion strains, locus YOR184W, strain ser1, active compounds read low 0.969 | S. cerevisiae deletion strains, locus YOR231W, strain MKK1, active compounds read low 0.992 | S. cerevisiae deletion strains, locus YOR265W, strain rbl2, active compounds read low 0.988 | S. cerevisiae deletion strains, locus YOR270C, strain vph1, active compounds read low 0.923 | S. cerevisiae deletion strains, locus YOR290C, strain snf2, active compounds read low 0.97 | S. cerevisiae deletion strains, locus YOR316C, strain cot1, active compounds read low 1.03 | S. cerevisiae deletion strains, locus YPL055C, strain LGE1, active compounds read low 0.761 | S. cerevisiae deletion strains, locus YPL078C, strain atp4, active compounds read low 0.986 | S. cerevisiae deletion strains, locus YPL106C, strain sse1, active compounds read low 0.896 | S. cerevisiae deletion strains, locus YPL240C, strain hsp82, active compounds read low 1.01 | S. cerevisiae deletion strains, locus YPL241C, strain CIN2, active compounds read low 0.973 | S. cerevisiae deletion strains, locus YPL256C, strain CLN2, active compounds read low 1.01 | S. cerevisiae deletion strains, locus YPR119W, strain clb2, active compounds read low 1.04 | S. cerevisiae deletion strains, locus YPR141C, strain kar3, active compounds read low 1 | S. cerevisiae deletion strains, locus YPR163C, strain tif3, active compounds read low 1.03 | S. cerevisiae deletion strains, locus YPR167C, strain met16, active compounds read low 1.03 | S. cerevisiae deletion strains, strain wtn01, active compounds read low 0.963
